Results filed as inconclusive are left out. The source made the active and inactive calls. Calls come from the whole dose curve; as a rule, active = well fitted inhibition curve with a large enough effect; inconclusive = small, poorly fitted or top-dose-only effect; inactive = flat fitted curve, though single readings scatter.
Columns and labels:
CRL-7250 = normal cell line; test: Cytotoxic Profiling of Annotated Libraries Using Quantitative High-Throughput Screening (AID 1296008); conditions: Five cell lines viability, CellTiter-Glo ATP luminescence, 48-72 h; max response: hits give low values; for max response: % is set by controls: 0 for no effect and ±100 for the full control effect
How it was run: (§1)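 Compounds were pin-transferred onto cells and incubated 48 or 72 hr at 37 degree Celsius, 95% humidity. CellTiter-Glo was added, plates sat 10 min at room temperature, then ATP-coupled luminescence was imaged as the viability read-out.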

HEK293 = test: as above; conditions: Five cell lines viability, CellTiter-Glo ATP luminescence, 48-72 h; max response: hits give low values
How it was run: as §1

HaCat [1] = test: as above; conditions: Five cell lines viability, CellTiter-Glo ATP luminescence, 48-72 h; max response: hits give low values
How it was run: as §1

KB-3-1 = test: as above; conditions: Five cell lines viability, CellTiter-Glo ATP luminescence, 48-72 h; max response: hits give low values
How it was run: as §1

NIH3T3 = test: as above; conditions: Five cell lines viability, CellTiter-Glo ATP luminescence, 48-72 h; max response: hits give low values
How it was run: as §1

HACAT [2] = test: qHTS assay to identify novel small-molecules to repurpose for Merkel cell carcinoma treatment (AID 1296009); conditions: MCC and control cell lines, CellTiter-Glo viability, 72 h; at 44.8 µM (top of the series) unless noted
How it was run: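 Cells exposed to NPC (8-point) and MIPE (11-point) compound dilutions for 72 hr at 37 degree celsius; viability read by CellTiter-Glo luminescence, normalized to no-cell and DMSO in-plate controls.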

Measured: max response
Note: nearly all actives have a fitted effect of over 60% in size.

C=C(C(=O)O)[C@@H]1CC[C@@]2(C)CC[C@@H](O)C(=C)C2C1 (stereo partly specified)
inactive: CRL-7250 4.71% | HEK293 -1.36% | HaCat [1] -0.0078% | KB-3-1 -6.38% | NIH3T3

NC1=NC2(c3cc(NC(=O)c4ccc(F)cn4)ccc3F)COCC2CS1 (stereo unspecified)
inactive: CRL-7250 3.35% | HEK293 -14.7% | HaCat [1] | KB-3-1 -4.81% | NIH3T3 -8.12% | HACAT [2]

OC[C@H]1O[C@@H](O[C@H]2[C@H](O)[C@@H](CO)O[C@@H](OCc3ccccc3)[C@@H]2O[C@@H]2OC[C@](O)(CO)[C@H]2O)[C@H](O)[C@@H](O)[C@@H]1O
inactive: CRL-7250 -8.44% | HEK293 -1.87% | HaCat [1] | KB-3-1 7.58% | NIH3T3 1.27% | HACAT [2] inactive [at 17.4 µM]

COc1ccc(C(=O)OC2C3C=COC(OC4OC(CO)C(O)C(O)C4O)C3C3(CO)OC23)cc1OC (stereo unspecified)
inactive: CRL-7250 -2.32% | HEK293 1.41% | HaCat [1] | KB-3-1 3.28% | NIH3T3 -4.72% | HACAT [2] inactive [at 17.4 µM]

COc1cccc(Cn2ncc3c4sc(S(C)=O)cc4n(C)c3c2=O)c1 (stereo unspecified)
inactive: CRL-7250 2.15% | HEK293 -7.28% | HaCat [1] | KB-3-1 | NIH3T3 2.83% | HACAT [2]

C[C@]1(O)CC[C@@H]2C(C(=O)O)=CO[C@@H](O[C@@H]3O[C@H](CO)[C@@H](O)[C@H](O)[C@H]3O)[C@@H]21
inactive: CRL-7250 -9.18% | HEK293 -5.73% | HaCat [1] | KB-3-1 0.108% | NIH3T3 1.11% | HACAT [2]

C[C@@H]1O[C@@H](O[C@H]2[C@H](O[C@H]3[C@H](O[C@H]4CC[C@@]5(C)C(CC[C@]6(C)C5CC=C5[C@@H]7CC(C)(C)CC(=O)[C@]7(C)CC[C@]56C)[C@@]4(C)CO)O[C@H](C(=O)O)[C@@H](O)[C@@H]3O)O[C@H](CO)[C@H](O)[C@@H]2O)[C@H](O)[C@H](O)[C@H]1O (stereo partly specified)
inactive: CRL-7250 -2.01% | HEK293 -1.03% | HaCat [1] | KB-3-1 | NIH3T3 0.221% | HACAT [2] inactive [at 9.27 µM]

OC[C@H]1O[C@@H](OCCc2ccccc2)[C@H](O)[C@@H](O)[C@@H]1O
inactive: CRL-7250 -3.7% | HEK293 3.92% | HaCat [1] | KB-3-1 6.47% | NIH3T3 4.48% | HACAT [2]

COc1cc(O[C@@H]2O[C@H](CO[C@H]3OC[C@](O)(CO)[C@H]3O)[C@@H](O)[C@H](O)[C@H]2O)cc(OC)c1O
inactive: CRL-7250 -3.27% | HEK293 0.643% | HaCat [1] | KB-3-1 | NIH3T3 -4.07% | HACAT [2] inactive [at 17.4 µM]

CC1OC(OC2C(OC(=O)[C@]34CCC(C)(C)C[C@H]3C3=CCC5[C@@]6(C)CC[C@H](OC7OC(C(=O)O)C(O)C(O)C7O)C(C)(C)C6CC[C@@]5(C)[C@]3(C)CC4O)OC(CO)C2O)C(O)C(O)C1OC1OCC(O)C(O)C1O (stereo partly specified)
inactive: CRL-7250 0.472% | HEK293 -8.42% | HaCat [1] | KB-3-1 8.03% | NIH3T3 -0.0675% | HACAT [2] inactive [at 9.27 µM]

C[C@H]1[C@H](C)CC[C@]2(C(=O)OC3OC(CO)C(O)C(O)C3O)CC[C@]3(C(=O)O)C(=CCC4[C@@]5(C)CC[C@H](O[C@@H]6O[C@@H](C)[C@H](OC7OC(CO)C(O)C(O)C7O)[C@@H](O)[C@H]6O)C(C)(C)C5CC[C@]43C)[C@H]12 (stereo partly specified)
inactive: CRL-7250 -1.78% | HEK293 2.35% | HaCat [1] | KB-3-1 | NIH3T3 -8.63% | HACAT [2] inactive [at 9.27 µM]

COc1ccccc1Oc1c(NS(=O)(=O)c2ccc(C)cn2)nc(-c2ccncc2)nc1OC
inactive: CRL-7250 3.94% | HEK293 -4.09% | HaCat [1] | KB-3-1 | NIH3T3 0.566% | HACAT [2]

CN(C)c1ccc(C2O[C@@H](c3ccccc3)C[C@H](c3ccccc3)O2)cc1 (stereo partly specified)
inactive: CRL-7250 | HEK293 -10.1% | HaCat [1] | KB-3-1 | NIH3T3 4.55% | HACAT [2]

O=C(NCC(=O)N1CCCC1)Nc1ccc2ccccc2c1
inactive: CRL-7250 3.04% | HEK293 2.51% | HaCat [1] | KB-3-1 | NIH3T3 -1.06% | HACAT [2]

O=C(O)c1ccncc1Nc1nn(CCN2CCC(F)(F)CC2)c2ccc(F)cc12
inactive: CRL-7250 -22.9% | HEK293 0.878% | HaCat [1] | KB-3-1 9.77% | NIH3T3 1.4% | HACAT [2]

C=C(CCO[C@@H]1O[C@H](CO)[C@@H](O)[C@H](O)[C@H]1O)C(=O)O
inactive: CRL-7250 -12.8% | HEK293 -3.91% | HaCat [1] | KB-3-1 | NIH3T3 -0.513% | HACAT [2]

CCC(=O)N1CCc2cc(OC)c(O)cc2C1
inactive: CRL-7250 -24.5% | HEK293 -5.69% | HaCat [1] | KB-3-1 -5.14% | NIH3T3 3.84% | HACAT [2]

— PubChem BioAssay (NCATS)
